This is an account of results in PubChem BioAssay (NCI).

Test systems include K-562 leukemia; MDA-MB-231 breast; RXF 393 renal; SF-268 CNS; SF-295 CNS; SF-539 CNS; UACC-257 melanoma; M14 melanoma; HCT-15 colon; HT29 colon; SNB-75 CNS; SNB-19 CNS; U251 CNS; PC-3 prostate; SK-MEL-5 melanoma; UACC-62 melanoma; LOX IMVI melanoma; SK-MEL-28 melanoma; SK-MEL-2 melanoma.
What all share (experiment): NCI-60 one-dose screen, 48 h (100 = growth as untreated, 0 = no growth, -100 = all killed)
What all share (details): 10 µM

About 83,000 compounds went through this panel and 20% of them were active in at least one assay; those are over-represented in the sample as a whole.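 Note: values are percent growth. 100 is the growth of untreated cells, values between 100 and 0 indicate rising inhibition; between -100 and 0 indicates cell death.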 Unmarked numbers belong to inactive results. Activity calls are given as the source filed them. How the source made its calls: active means growth percent below 10; inactive means the rest.

As for `Clc1ccc(/C=C2\CCCC3=C2N=C2SC=NN2C3c2ccc(Cl)cc2)cc1` (configuration not stated), the growth in the test on K-562 leukemia was 102%; with MDA-MB-231 breast, 104%; in the test on RXF 393 renal, 105%; with SF-268 CNS it was 99.2%; in the test with SF-295 CNS it was 105%; with SF-539 CNS it was 106%. Further, the growth was 97.1% with UACC-257 melanoma; 94.9% with M14 melanoma; 87.3% with HCT-15 colon; 60.7% with HT29 colon; 93.2% in the test with SNB-75 CNS; 96.5% in the test on SNB-19 CNS. For the same compound, the growth was 84.6% in the test on U251 CNS; 96.3% in the test with PC-3 prostate; 101% in the test on SK-MEL-5 melanoma; 80.2% in the test on UACC-62 melanoma; 55.1% with LOX IMVI melanoma; 98.4% with SK-MEL-28 melanoma. In the test with SK-MEL-2 melanoma, the growth was 113%.
On to `c1ccc2c(c1)oc1c3c(ccc12)NCCC3`, for which the growth with K-562 leukemia is 98.4%; in the test with MDA-MB-231 breast, 90.2%; in the test with RXF 393 renal it was 107%; with SF-268 CNS, 96.1%; in the test on SF-295 CNS, 118%; with SF-539 CNS, 93.4%. For the same compound, the growth was 95.4% with UACC-257 melanoma; 109% in the test on M14 melanoma; 81.1% with HCT-15 colon; 95.1% in the test with HT29 colon; 97.1% in the test on SNB-75 CNS; 108% in the test with SNB-19 CNS. For the same compound, the growth with U251 CNS is 90.7%; in the test with PC-3 prostate, 91.5%; with SK-MEL-5 melanoma it was 94.1%; in the test on UACC-62 melanoma, 84.2%; with LOX IMVI melanoma, 96.6%; in the test with SK-MEL-28 melanoma, 107%. Also, the growth in the test on SK-MEL-2 melanoma is 97.5%.
For `COc1cc(C2CC(c3ccc(Nc4ccnc5cc(Cl)ccc45)cc3)=NN2c2ccc(Cl)cc2)cc(OC)c1OC` (configuration not stated), the growth in the test on K-562 leukemia was 6.22% (active); in the test on MDA-MB-231 breast, 42.6%; in the test on RXF 393 renal, 60.4%; with SF-268 CNS it was 48.5%; in the test with SF-295 CNS it was 28.8%; in the test on SF-539 CNS it was 59.3%. Besides, the growth was 61.3% in the test on UACC-257 melanoma; 38.2% in the test on M14 melanoma; 45.4% in the test on HCT-15 colon; 32.6% in the test with HT29 colon; 57.2% with SNB-75 CNS; 67.9% with SNB-19 CNS. In addition, the growth in the test with U251 CNS is 51.9%; in the test with PC-3 prostate it was 36.4%; with SK-MEL-5 melanoma it was 46.8%; in the test with UACC-62 melanoma it was 22.2%; with LOX IMVI melanoma, 56.3%; in the test with SK-MEL-28 melanoma it was 67.4%. The growth with SK-MEL-2 melanoma is 55.2%.
With `COc1cc(CNc2ccccc2C(=O)N2CCN(C(=O)c3cc(-c4cc(OC)c(OC)c(OC)c4)n4nc(-c5ccccc5)cc4n3)CC2)cc(OC)c1OC`, the growth in the test with K-562 leukemia is 22.8%; in the test on MDA-MB-231 breast it was 67.8%; with RXF 393 renal, 35.5%; in the test on SF-268 CNS, 65%; in the test on SF-295 CNS it was 0.214% (active); in the test with SF-539 CNS it was 49.4%. The growth was 37.5% with UACC-257 melanoma; 33% in the test on M14 melanoma; 42.8% in the test on HCT-15 colon; 12.9% with HT29 colon; 33.5% in the test on SNB-75 CNS; 64.1% in the test on SNB-19 CNS. For the same compound, the growth is 35.2% with U251 CNS; 26.9% with PC-3 prostate; 16.5% with SK-MEL-5 melanoma; 27% in the test with UACC-62 melanoma; 35.7% with LOX IMVI melanoma; 53% in the test on SK-MEL-28 melanoma. In addition, the growth in the test on SK-MEL-2 melanoma was -0.722% (active).
Regarding `COc1cc(/C=C2\CCCC3=C2N=C2SC=NN2C3c2cc(OC)c(OC)c(OC)c2)cc(OC)c1OC` (configuration not stated), the growth in the test on K-562 leukemia is 8.28% (active); in the test with MDA-MB-231 breast, 2.06% (active); in the test with RXF 393 renal, 21.7%; in the test with SF-268 CNS, 22.9%; in the test on SF-295 CNS it was 21.4%; in the test on SF-539 CNS it was 5.9% (active). Moreover, the growth is 34.3% in the test on UACC-257 melanoma; 9.84% (active) in the test with M14 melanoma; 6.59% (active) in the test on HCT-15 colon; 3.26% (active) in the test with HT29 colon; 19.7% in the test with SNB-75 CNS; 46.4% in the test with SNB-19 CNS. The growth in the test on U251 CNS is 8.08% (active); with PC-3 prostate, 66.4%; in the test on SK-MEL-5 melanoma, 16.3%; with UACC-62 melanoma it was -51.7% (active); in the test on LOX IMVI melanoma, -36.9% (active); with SK-MEL-28 melanoma it was 42.5%. In addition, the growth with SK-MEL-2 melanoma was 89.3%.
Take `COc1ccc2c(c1)C(=O)c1c-2c(OCCN(C)C)nc2ccccc12`: the growth with K-562 leukemia is 10.2%; with MDA-MB-231 breast it was 67.8%; in the test on RXF 393 renal it was 49%; in the test with SF-268 CNS it was 26.6%; with SF-295 CNS, 18%; in the test on SF-539 CNS, 45.9%. Also, the growth with UACC-257 melanoma was 36.2%; in the test with M14 melanoma, 30%; in the test on HCT-15 colon, 20.5%; with HT29 colon, 12.2%; in the test with SNB-75 CNS it was 47.2%; in the test with SNB-19 CNS, 42.9%. Further, the growth in the test with U251 CNS is 21.1%; in the test on PC-3 prostate, 47.2%; with SK-MEL-5 melanoma, 37.4%; in the test with UACC-62 melanoma, 52.4%; with LOX IMVI melanoma it was -41.8% (active); with SK-MEL-28 melanoma, 64.9%. Further, the growth in the test with SK-MEL-2 melanoma is 16.5%.
As to `CC[C@H]1CCC/C=C/[C@@H]2C[C@H](O)C[C@H]2[C@H](O)/C=C/C(=O)O1`, the growth is 10.3% in the test on K-562 leukemia; -88.4% (active) with MDA-MB-231 breast; -29.2% (active) in the test with RXF 393 renal; 8% (active) in the test with SF-268 CNS; -1.83% (active) in the test on SF-295 CNS; 30.9% with SF-539 CNS. The growth is -13.6% (active) in the test with UACC-257 melanoma; 2.47% (active) in the test with M14 melanoma; 8.78% (active) in the test on HCT-15 colon; -56.8% (active) in the test on HT29 colon; 27.5% in the test with SNB-75 CNS; 29.7% with SNB-19 CNS. For the same compound, the growth was 15.7% with U251 CNS; 13.6% in the test on PC-3 prostate; -99.6% (active) in the test on SK-MEL-5 melanoma; -0.469% (active) in the test with UACC-62 melanoma; -93.5% (active) with LOX IMVI melanoma; -0.327% (active) in the test with SK-MEL-28 melanoma. The growth with SK-MEL-2 melanoma is -48.1% (active).
For the compound `O=C(Nc1ccncc1)C(=O)c1cn(S(=O)(=O)c2cccc(Cl)c2)c2ccccc12`, the growth was 19.8% in the test with K-562 leukemia; 87.4% with MDA-MB-231 breast; 89.2% with RXF 393 renal; 80.9% with SF-268 CNS; 55.8% in the test with SF-295 CNS; 67.3% with SF-539 CNS. Moreover, the growth in the test with UACC-257 melanoma was 78.1%; with M14 melanoma, 47%; in the test with HCT-15 colon, 49.2%; in the test on HT29 colon it was 29%; in the test on SNB-75 CNS, 85.3%; in the test with SNB-19 CNS, 89.8%. In addition, the growth in the test on U251 CNS was 61.2%; with PC-3 prostate it was 72.4%; in the test with SK-MEL-5 melanoma, 51.7%; in the test on UACC-62 melanoma, 61.2%; in the test on LOX IMVI melanoma it was 44.6%; with SK-MEL-28 melanoma, 86.5%. In the test with SK-MEL-2 melanoma, the growth was 57.7%.
